According to the supplement of paper PMC9446081:
± gives the standard deviation of the averaged measurements.

Target: T1, MurD (UniProt P14900)
T1 sequence (whole entry): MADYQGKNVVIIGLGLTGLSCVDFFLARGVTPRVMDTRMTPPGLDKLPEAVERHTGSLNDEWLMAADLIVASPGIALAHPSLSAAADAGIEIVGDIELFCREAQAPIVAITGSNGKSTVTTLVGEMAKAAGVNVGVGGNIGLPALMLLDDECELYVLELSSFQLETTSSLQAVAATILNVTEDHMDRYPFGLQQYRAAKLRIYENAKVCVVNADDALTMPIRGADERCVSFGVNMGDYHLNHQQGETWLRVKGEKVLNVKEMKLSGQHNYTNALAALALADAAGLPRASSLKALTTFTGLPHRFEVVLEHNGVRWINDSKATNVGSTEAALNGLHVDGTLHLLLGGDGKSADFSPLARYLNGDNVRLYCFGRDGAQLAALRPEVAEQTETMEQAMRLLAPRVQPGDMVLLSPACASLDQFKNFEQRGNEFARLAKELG
Experiment: relative enzymatic activity vs untreated control (fraction); higher = less inhibition
Details: 100 µM; incubation time: 2 h at 37 C
Experimental: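 In vitro enzymatic inhibition assays (ProFoldin kits) for 12 purified essential E. coli enzymes or complexes, each treated with 218 active antibacterial compounds at 100 µM for 2 h at 37°C. Read-outs were fluorescence or absorbance (phosphate detection, dye binding), converted to activity via standard curves and expressed relative to untreated DMSO controls.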

Q: How did the relative enzymatic activity turn out when Cc1c(N)nc([C@H](CC(N)=O)NC[C@@H](N)C(N)=O)nc1C(=O)N[C@H](C(=O)N[C@@H](C)[C@H](O)[C@@H](C)C(=O)N[C@@H](C(=O)NCCc1nc(-c2nc(C(=O)NCCC[S+](C)C)cs2)cs1)[C@@H](C)O)[C@@H](O[C@H]1O[C@H](CO)[C@H](O)[C@@H](O)[C@H]1O[C@H]1O[C@H](CO)[C@@H](O)[C@H](OC(N)=O)[C@@H]1O)c1c[nH]cn1 was run?
A: 0.969 ± 0.9

Q: O=[N+]([O-])C(Br)(CO)CO was tested. Which relative enzymatic activity did it give?
A: 0.486 ± 0.48

Q: Which relative enzymatic activity does the source give for CN(C)[C@@H]1C(=O)[C@@H](C(N)=O)C(=O)[C@@]2(O)C(=O)[C@H]3C(=O)c4c(O)ccc(Cl)c4[C@@](C)(O)[C@H]3C[C@@H]12 here?
A: 0.607 ± 0.41

Q: O=S(=O)(O)O.Oc1cccc2cccnc12 was tested. Which relative enzymatic activity did it give?
A: 0.564 ± 0.35

Q: CNC1C(O)C(OC2C(N)CC(N)C(OC3OC(C(C)O)C(O)C(O)C3N)C2O)OCC1(C)O (centres undefined) was tested. Which relative enzymatic activity did it give?
A: 0.592 ± 0.38

Q: With CN1C(=O)[C@]23CC4=CC=C[C@H](O)[C@H]4N2C(=O)[C@@]1(CO)SS3 as the compound, how does the relative enzymatic activity read?
A: 0.574 ± 0.39

Q: With CCCCCCCCCCCCCCCC[n+]1ccccc1.[Cl-] as the compound, how does the relative enzymatic activity read?
A: 0.0847 ± 0.0065

Q: CCn1cc(C(=O)[O-])c(=O)c2cc3c(cc21)OCO3.[K+] was tested. Which relative enzymatic activity did it give?
A: 0.598 ± 0.42

Q: Which relative enzymatic activity does the source give for O=C1C=C2C(=CCOC2O)O1 (centres undefined) here?
A: 0.611 ± 0.42

Q: Which relative enzymatic activity does the source give for CN[C@H]1C[C@@H](N)[C@H](O)[C@@H](O[C@@H]2O[C@H](CO)[C@H](O)[C@@H]3O[C@@]4(O[C@H]23)O[C@H]([C@@H](N)CO)[C@H](O)[C@H](O)[C@H]4O)[C@@H]1O here?
A: 0.592 ± 0.39

Q: For CC(=O)Oc1ccc(Cl)c2cccnc12, which relative enzymatic activity is on record?
A: 0.611 ± 0.41

Q: How did the relative enzymatic activity turn out when CCCCCCCCCCCCCCCC[n+]1ccccc1 was run?
A: 0.191 ± 0.13

Q: For [O-][n+]1ccccc1[S][Zn][S]c1cccc[n+]1[O-], which relative enzymatic activity is on record?
A: 0.587 ± 0.4

Q: How did the relative enzymatic activity turn out when O=[N+]([O-])c1ccc(N(CCO)CCO)c2c1no[n+]2[O-] was run?
A: 0.623 ± 0.41

Q: For CN(C)[C@@H]1C(=O)[C@H](C(N)=O)C(=O)[C@@]2(O)C(=O)[C@@H]3C(=O)c4c(O)cccc4[C@@](C)(O)[C@H]3C[C@@H]12, which relative enzymatic activity is on record?
A: 0.603 ± 0.41

Q: How did the relative enzymatic activity turn out when Oc1cc(Cl)ccc1Oc1ccc(Cl)cc1Cl was run?
A: 0.759 ± 0.41

Q: For CCCCCCCCCCCCCCCC[N+](C)(C)C.[Br-], which relative enzymatic activity is on record?
A: 0.256 ± 0.17

Q: With Cn1ncnc2c(=O)n(C)c(=O)nc1-2 as the compound, how does the relative enzymatic activity read?
A: 0.598 ± 0.36

Q: C[CH2][Hg][S]c1ccccc1C(=O)[O-].[Na+] was tested. Which relative enzymatic activity did it give?
A: 0.657 ± 0.43

Q: Cc1nc2c(=O)n(C)c(=O)nc-2n(C)n1 was tested. Which relative enzymatic activity did it give?
A: 0.174 ± 0.24

Q: Which relative enzymatic activity does the source give for COP(=S)(OC)Oc1cc(Cl)c(Cl)cc1Cl here?
A: 0.655 ± 0.44

Q: With CC(=O)[O][Hg][c]1ccccc1 as the compound, how does the relative enzymatic activity read?
A: 0.226 ± 0.14

Q: For CN(C)[C@@H]1C(=O)C(C(N)=O)=C(O)[C@@]2(O)C(O)=C3C(=O)c4c(O)cccc4[C@](C)(O)[C@H]3C[C@@H]12, which relative enzymatic activity is on record?
A: 0.606 ± 0.43

Q: For Cc1c(N)nc([C@H](CC(N)=O)NC[C@@H](N)C(N)=O)nc1C(=O)N[C@H](C(=O)N[C@@H](C)[C@H](O)[C@@H](C)C(=O)N[C@@H](C(=O)NCCc1nc(-c2nc(C(=O)NCCC[S+](C)C)cs2)cs1)[C@@H](C)O)[C@@H](O[C@H]1O[C@H](CO)[C@H](O)[C@@H](O)[C@H]1O[C@H]1O[C@H](CO)[C@@H](O)[C@H](OC(N)=O)[C@@H]1O)c1cnc[nH]1, which relative enzymatic activity is on record?
A: 0.624 ± 0.45
